HT1080-NT tox = kills 2HG-producing HT-1080-NT fibrosarcoma cells | HT-1080-NT fibrosarcoma viability, CellTiter-Glo ATP luminescence, 48 h | Potency, µM (doses to about 46.1 µM), inactives show at the top dose activity, negative = less viability, usual class: cytotoxic | actives 1.6% (n = 360,000) | AID 686970;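 note: NT is the 2HG producing partner of a matched IDH1 knockdown line; 0% = DMSO-treated cells and -100% = media-only wells without cells; nearly all actives have a fitted effect of over 55% in size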
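HT-1080-NT; 750 cells/well; 5% FBS RPMI; 48 h compound, 37 degrees C; CellTiter-Glo luminescence; curve fitting and curve-class assignment.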
HT1080 IDH1KD tx = kills HT-1080 cells with IDH1 knockdown; HT-1080 IDH1 knockdown viability, ATP luminescence, 48 h; Potency, µM (series often up to 46.1 µM), for inactives: top-dose activity, negative = toxicity, usual class: cytotoxic; actives 2% (n = 360,000); AID 686971;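 note: 0% = DMSO wells and -100% = cell-free medium wells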
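Cytotoxicity counter-line: IDH1KD HT-1080, 48 h, CellTiter-Glo. Curves classed by r2, magnitude and activity.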
ATXN2 expr inh = reduces ATXN2 reporter expression in HEK-293 cells; Potency, µM (doses to about 57 µM), without a hit: at the highest dose activity change, negative = inhibition, usual class: inhibitors; HEK-293 ATXN2-luciferase reporter, luminescence, 24 h; actives 0.72% (n = 360,000); note: % is set by controls: 0 for no effect and ±100 for the full control effect; nearly all actives have a fitted effect of over 55% in size
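ATXN2-luciferase reporter cells (luciferase flanked by upstream and downstream ATXN2 gene portions) were treated 24 h at 37 °C with compounds at up to 57 uM. SteadyGlo luminescence gave expression; GF-AFC fluorescence gave viability.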
KB-V1 cytotox = kills drug-selected multidrug resistant KB-V1 cells | actives 3.4% (n = 400,000) | Potency, µM (top dose mostly 46.1 µM), actives largely listed as cytotoxic | AID 1347076 | KB-V1 MDR cells viability, CellTiter-Glo, 72 h; note: % is set by controls: 0 for no effect and ±100 for the full control effect; nearly all actives have a fitted effect of over 60% in size
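Cytotoxicity toward P-gp-expressing KB-V1 cells was determined as loss of CellTiter-Glo luminescence after 72 h at 37 degrees C. Compounds were tested in quantitative HTS format across a concentration range, with curves fitted to normalized data.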
S2 tox = cell viability loss in ATXN counter-screen | S2 cells (HEK-293 line with an ATXN2-luciferase reporter) viability, CellTiter-Fluor protease fluorescence, 24 h | Potency, µM (titrated, usually from 56.7 µM), usual class: cytotoxic | actives 0.49% (n = 400,000) | AID 651635; note: nearly all actives have a fitted effect of over 40% in size
KB-3-1 cytotox = kills parental KB-3-1 adenocarcinoma cells; Potency, µM (doses to about 46.1 µM), usual class: cytotoxic; actives 1.4% (n = 400,000); AID 1347075; KB-3-1 viability, CellTiter-Glo ATP luminescence, 72 h; note: % is set by controls: 0 for no effect and ±100 for the full control effect; nearly all actives have a fitted effect of over 60% in size
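KB-3-1 parental drug-naive adenocarcinoma cells in DMEM/10% FBS, incubated 72 h at 37 C with pin-transferred compounds across a concentration series. Viability by CellTiter-Glo luminescence; concentration-response curves fitted after normalization.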
* = called active by the depositor; i = inactive; u = inconclusive; x = no result shown; ! = not confirmed by another sample; [ ] = dose if it differs, or a comment. This is a sample that favours compounds with a hit; in the whole collection about 6.2% have one here. Calls come from the whole dose curve; as a rule, active = well fitted curve in the direction sought with a large enough effect; inconclusive = small, poorly fitted or top-dose-only effect, or another doubt; inactive = no such curve, though single readings can be large; an effect the other way counts as inactive or inconclusive. Potency is the fitted concentration of half-maximal effect.

SMILES | HT1080-NT tox | HT1080 IDH1KD tx | ATXN2 expr inh | KB-V1 cytotox | S2 tox | KB-3-1 cytotox
O=C(NCCOc1ccc(F)cc1)c1ccccc1SCc1ccccc1 | -5.8% | -4.8% | 3.8%[11.3 µM] | u | i | i
CC(=O)Nc1nonc1-c1nc2ccccc2n1Cc1ccccc1Br | x | x | 0.6% | i | i | u
CCC(=O)NCC[C@@H]1CCc2ccc3c(c21)CCO3 | x | x | -14.8% | x | x | x
Cc1cccc(NC(=O)c2c(O)c3ccccc3[nH]c2=O)c1 | 2.1% | -2.5% | 26.8% | i | i | i
Cc1nn(-c2ccccc2)c(Cl)c1/C=N/NC(=O)OC(C)(C)C | -2.4% | -17.1% | 43.8% | 13µM* | i | i
CC(C)c1ccc(Nc2c(-c3ccc(N(C)C)cc3)nc3cnccn23)cc1 | x | x | 7.5% | i | i | i
CC(Oc1cccc(Cl)c1)C(=O)Nc1cc(S(=O)(=O)N2CCOCC2)ccc1N1CCCCC1 (centres undefined) | -29.2% | -12.1% | -26.7% | 18.4µM* | i | u
Cc1cccn2c(=O)c(C=O)c(N3CC(C)OC(C)C3)nc12 (centres undefined) | -2.5% | 13.2% | 0.5% | i | i | i
CCOC(=O)c1[nH]c(C)c(CCC(=O)Nc2ccc(C(C)=O)cc2)c1C | x | x | 6.5% | u | i | i
COc1cc(C)c(NC(C)C(=O)c2c(C)[nH]c3ccccc23)cc1OC (centres undefined) | x | x | x | i | x | i
O=C(Nc1ccc(F)cc1)c1ccc(S(=O)(=O)NCC2CCCO2)cc1 (centres undefined) | u | 2.9%[9.24 µM] | -8.4% | 13µM* | i | u
CC(=O)c1ccc(Nc2cc(C)nc3c(C)cccc23)cc1 | 5.17µM* | 3.66µM* | x | 2.91µM* | u | i
COc1cccc(C(=O)NCC2Cc3cccc(-c4ncccn4)c3O2)c1OC (centres undefined) | x | x | x | x | i | x
Cc1nn(-c2ccccc2)c(Cl)c1/C=N/NC(=O)c1ccco1 | -0.4% | -5.7% | 78.7% | i | i | u
COc1cccc(Nc2nc(C(N)COCc3ccccc3)cs2)n1 (centres undefined) | 18.4µM* | u | -21.8% | i | i | i
Cc1cc(C)c2nc(NNC(=O)c3cc(-c4cccs4)nc4ccccc34)sc2c1 | u | u | u | i | i | i
CNCCCOc1ccc(Cl)cc1C(C)(C)C | u | 23.1µM* | u | u | u | u
CCn1c(-c2ccc(Cl)cc2)n[nH]c1=S | u | u | 0.3% | 10.3µM* | i | u
COCCNC(=O)CSc1nc2ccc(N3CCOCC3)cc2c(=O)n1CCc1ccccc1 | -9.9% | -7.9% | 2.8% | i | i | i
CCOC(=O)c1ccc(NC(=O)CCc2c(C)n(CC)c3cc(-c4ccccc4OC)nn3c2=O)cc1 | x | x | 2.1% | u | u | i
COc1ccc(CS(=O)(=O)/C(Cl)=C(/Cl)C(=O)Nc2ccc(OC)nc2)cc1 | 23.1µM* | 8.2µM* | 12.6µM* | 3.66µM* | u | u
COc1ccc(-c2ccc(SCC(=O)c3cccs3)nn2)cc1 | -10.0% | -19.7% | 15.7% | 16.4µM* | i | u
O=C(c1ccccn1)N1CCN(c2ccc(C(F)(F)F)cn2)CC1 | -15.5% | -4.5% | -9.8% | 16.4µM* | i | i
O=C(C[C@H]1C(=O)N(CCc2ccccc2)C[C@@H]1Cc1ccccc1)Nc1ccccc1 | 1.1% | -12.1% | -26.1% | 20.6µM*! | u | u
O=C(CC1N=C2c3ccccc3N=C(SCC(=O)Nc3ccccc3F)N2C1=O)NCc1ccc2c(c1)OCO2 (centres undefined) | x | x | 6.0% | i | i | i
SMILES | HT1080-NT tox | HT1080 IDH1KD tx | ATXN2 expr inh | KB-V1 cytotox | S2 tox | KB-3-1 cytotox
Cc1onc(-c2ccccc2)c1C(=O)N[C@@H]1C(=O)N2[C@@H](C(=O)O)C(C)(C)S[C@@H]12 | x | x | 4.8% | x | i | x
CCC(=O)Oc1ccc2ccccc2c1CNC(=O)c1ccccc1 | -10.2% | 0.4% | 0.8% | 14.6µM* | i | u
N#C/C(=C/C=C/c1ccccc1)C(=O)Nc1ccccc1 | -20.8% | u | -5.4% | 16.4µM* | i | i
CCCCn1c(SCC(=O)Nc2ccc3c(c2)OCO3)nc2c1c(=O)n(C)c(=O)n2C | 8.0% | -13.5% | -27.1% | 5.8µM* | i | 20.6µM*
CN1C(=O)C(CC(=O)Nc2ccc(F)cc2)N(CCCc2ccccc2)C1=S (centres undefined) | 20.6µM* | u | u | u | u | u
CN1C(=O)CSc2ccc(NC(=O)N3CCN(c4ccccn4)CC3)cc21 | 4.0% | 4.3% | 13.3% | 18.4µM* | i | i
COc1cc2c(cc1OC)CN(c1nc(-c3cccnc3)nc3ccccc13)CC2 | 18.4µM* | 18.4µM* | u | u | u | i
Cc1nc(N)sc1-c1csc(Nc2ccccn2)n1 | -1.1% | -21.6% | 79.1% | i | i | i
Cc1ccnc(SCCn2c(N3CCCCC3)nc3c2c(=O)n(C)c(=O)n3C)n1 | 13.2% | 10.2% | 4.9% | 18.4µM* | u | i
Cc1c(C(=O)N2CCCC2)sc2ncnc(NCCN(C)C)c12 | x | x | x | x | i | x
C=CCNC(=O)c1ccc([N+](=O)[O-])c(Cl)c1 | 4.2% | 2.5% | 3.9% | i | i | i
O=C(C[C@H]1C[C@H](C(=O)N2CCOCC2)[C@@]2(CCC3CCCC3)c3[nH]c4cc(-c5ccco5)ccc4c3CCN2C1=O)NCc1cccc(C(F)(F)F)c1 | -29.7% | u | -31.5% | 16.4µM* | u | u
O=C(Nc1cc(C(=O)N2CCN(c3ccccc3)CC2)ccc1Cl)c1cccs1 | -3.2% | -8.0% | -3.8% | 8.2µM* | i | i
COC(=O)NNC(=O)c1ccc(Cl)cc1Cl | 19.8% | 22.2% | -21.9% | u | u | i
COc1ccc(C)cc1NC(=O)c1ccc(S(=O)(=O)N2CCOCC2)cc1 | -6.3% | -1.1% | -6.5% | 16.4µM* | i | i
COc1ccc(/C=C2\SC(=O)N(CCNC(=O)C3=COCCO3)C2=O)cc1 | 7.31µM* | 7.31µM* | 23.4% | 2.59µM* | u | 2.91µM*
COc1ccc(/C=N/Nc2cc(N3CCOCC3)ncn2)c(OC)c1 | 10.0% | -0.1% | -4.0% | u | i | i
COc1ccc(CN2CCOc3ccc(CN4CCCCC4CO)cc3C2)c(OC)c1 (centres undefined) | x | x | x | x | i | x
O=C(Nc1c(C(=O)Nc2ccc(F)cc2)oc2ccccc12)c1cc2ccccc2o1 | x | x | 9.8% | i | i | i
